Assay [1] is described as follows: liver-stage malaria parasite growth inhibition, primary screen, cell-based, HepG2, luciferase luminescence, HepG2 viability (AID 624349; in the data active means parasite load remaining mostly below about 12%, no sharp cut-off; inactive means mostly above about 10%;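 further: 100% = mean of DMSO negative control wells on the same plate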). The note with it: P. berghei liver stage in HepG2, luciferase luminescence, concentration not given here; parasite load remaining: stronger effect = lower value; viability: measured here: HepG2 viability without parasites.
Assay [2] is described as follows: sensitizers of A549 cells to miR-34 induction, primary screen, imaging, A549 dox-inducible miR-34, nuclei and caspase counts (AID 1347080;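 active means compounds whose cell count with miR-34 switched on is under 0.7 times the count with it off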). The note with it: A549 miR-34 inducible, Hoechst nuclei count, 48 h.
The target of assay [3] is Mitogen-activated protein kinase 7 (Homo sapiens) (UniProt Q13164). The assay can be described thus: ERK5 transactivation activators in reporter cells, primary screen, cell-based, HTS (AID 1508626;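 active means luciferase signal above three times the same-plate solvent-only control wells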;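 further: luciferase driven by Gal4-ERK5 fusion binding five Gal4 sites before minimal TATA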). The settings on record: HeLa Gal4-ERK5 transactivation, 18 h, at 5 µM, stronger effect = higher value.
Sequence of Mitogen-activated protein kinase 7 (Homo sapiens) (Q13164 whole entry, looked up, the tested form may be a part): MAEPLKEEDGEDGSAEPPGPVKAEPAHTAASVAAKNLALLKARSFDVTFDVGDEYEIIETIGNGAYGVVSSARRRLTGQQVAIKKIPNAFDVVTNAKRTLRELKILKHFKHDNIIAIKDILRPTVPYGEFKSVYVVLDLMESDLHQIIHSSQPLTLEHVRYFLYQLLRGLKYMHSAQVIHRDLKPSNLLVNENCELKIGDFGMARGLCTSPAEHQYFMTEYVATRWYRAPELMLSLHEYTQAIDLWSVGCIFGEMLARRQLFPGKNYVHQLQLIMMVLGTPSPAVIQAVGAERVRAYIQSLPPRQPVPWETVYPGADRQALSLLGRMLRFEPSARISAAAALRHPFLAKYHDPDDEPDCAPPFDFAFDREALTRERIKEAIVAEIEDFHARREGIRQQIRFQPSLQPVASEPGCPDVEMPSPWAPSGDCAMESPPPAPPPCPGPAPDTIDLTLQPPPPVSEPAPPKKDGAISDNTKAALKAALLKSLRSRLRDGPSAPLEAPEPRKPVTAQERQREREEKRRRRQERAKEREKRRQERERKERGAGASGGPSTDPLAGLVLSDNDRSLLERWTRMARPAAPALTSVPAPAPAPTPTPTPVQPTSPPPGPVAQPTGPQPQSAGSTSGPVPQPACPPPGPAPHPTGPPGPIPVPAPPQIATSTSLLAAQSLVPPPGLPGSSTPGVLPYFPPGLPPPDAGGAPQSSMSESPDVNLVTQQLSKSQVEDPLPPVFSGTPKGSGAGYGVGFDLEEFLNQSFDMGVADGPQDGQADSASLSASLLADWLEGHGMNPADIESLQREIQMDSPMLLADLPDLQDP
Assay [4] is described as follows: hESC survival regulators, cell-based (AID 493140).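 Further: cells exposed to compounds for four days before counting.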 The settings on record: human embryonic stem cell survival screen; stronger effect = higher value.
Assay [5] can be described thus: kinase inhibitors against Plasmodium liver-stage infection, cell-based, known kinase inhibitor set, luminescence, hepatoma host viability (AID 624392).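 Further: infected cells incubated roughly two days before readout.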 The settings on record: Plasmodium liver stage in hepatoma cells, luciferase luminescence, concentration not given here; liver cell % of control: measured here: host liver cell viability; parasite % of control: stronger effect = lower value.

Assay [6] can be described thus: survival rescue of mitochondrial mutant cells in low glucose, primary screen, MELAS cybrids, Rieske KO mouse fibroblasts, CellTiter-Glo (AID 1508586;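 active means mean z-score across replicates of 1.96 or higher in either the MELAS or the Rieske mutant cell line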;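 further: z relative to plate mean and SD of compound and empty wells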). In general terms: Cellular ATP, detected with luciferase, serves as a proxy for viable cell number.
Assay [7] deals with NAD(+) hydrolase SARM1 (Homo sapiens) (UniProt Q6SZW1). Kind of assay: SARM1 TIR NADase inhibitors, cell lysate, NAD-Glo luminescence (AID 1508614;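 active means compound whose remaining NAD level is above about 45 nM, limit read from the data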). The note with it: SAM-TIR HEK293T lysate NADase, at 1 µM, stronger effect = higher value.
Sequence of NAD(+) hydrolase SARM1 (Homo sapiens) (Q6SZW1 whole entry, looked up): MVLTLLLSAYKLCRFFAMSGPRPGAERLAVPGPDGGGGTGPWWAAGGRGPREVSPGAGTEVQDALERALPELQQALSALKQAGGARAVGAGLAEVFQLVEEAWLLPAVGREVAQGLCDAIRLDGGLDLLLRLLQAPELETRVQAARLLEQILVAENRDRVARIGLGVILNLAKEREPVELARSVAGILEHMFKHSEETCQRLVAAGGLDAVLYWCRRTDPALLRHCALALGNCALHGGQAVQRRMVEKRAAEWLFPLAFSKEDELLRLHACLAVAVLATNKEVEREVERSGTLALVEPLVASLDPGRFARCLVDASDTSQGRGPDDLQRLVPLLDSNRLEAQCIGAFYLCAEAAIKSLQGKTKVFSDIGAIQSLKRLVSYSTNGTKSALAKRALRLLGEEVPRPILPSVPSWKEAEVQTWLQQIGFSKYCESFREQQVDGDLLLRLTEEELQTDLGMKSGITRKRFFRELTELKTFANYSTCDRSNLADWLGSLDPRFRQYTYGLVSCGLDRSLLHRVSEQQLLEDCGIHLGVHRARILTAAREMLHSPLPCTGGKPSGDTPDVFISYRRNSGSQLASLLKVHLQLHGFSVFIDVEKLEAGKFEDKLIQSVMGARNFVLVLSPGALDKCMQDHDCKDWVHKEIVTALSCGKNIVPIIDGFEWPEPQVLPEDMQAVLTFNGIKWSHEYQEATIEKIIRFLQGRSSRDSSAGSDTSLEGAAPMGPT
Assay [8] has as its system Hepatitis C virus NS3 helicase. Kind of assay: HCV NS3 helicase inhibitors, primary screen, biochemical, fluorescence polarization, LOPAC1280 library (AID 687035; in the data active means inhibition above about 37%). The settings on record: Purified HCV NS3 helicase, Cy5-dT15 ssDNA binding fluorescence polarization; stronger effect = higher value; concentration not given here. For orientation: Fluorescence polarisation rises when a labelled molecule tumbles more slowly, as on binding a larger partner.

The nature of assay [9]: Cy5 fluorescence quenching or enhancement artefacts, artefact control for HCV NS3 helicase inhibitor project, biochemical, LOPAC1280 (AID 687037). The settings on record: Cy5-DNA-NS3h complex fluorescence interference counterscreen. (Counterscreens check selectivity or assay interference.)
[10] abbreviates: stronger effect = lower value, cell number ratio, induced over uninduced.
[11] abbreviates: measured here: relative caspase fold change +Dox/-Dox.
Where [12] appears, read: measured here: total cells with miR-34 induction, stronger effect = lower value.
The mark [13] stands for this setting: measured here: total cells without miR-34 induction.
[14] abbreviates: MELAS cybrid survival, CellTiter-Glo 48 h, stronger effect = higher value.
The mark [15] stands for this setting: Rieske KO mouse fibroblast survival, CellTiter-Glo 72 h.

Values joined by “and” are separate entries in the source; they are usually repeats but may differ in a detail not shown here. Identical values can stand only once. A structure can be active in one record and inactive in another. Active and inactive are the calls of the source. Unless noted, how the calls were made is not given here.

On to `C[C@]1(OC(=O)/C=C/c2ccccc2)C[C@@H](O)[C@]2(O)C=CO[C@@H](O[C@@H]3O[C@H](CO)[C@@H](O)[C@H](O)[C@H]3O)[C@@H]21`, for which the parasite load remaining in [1] was 121% (inactive). The viability in assay [1] was determined as 74.8%. Moreover, the fold change in assay [2] (setting [10]) is 0.943 (inactive); in assay [2] (setting [11]), 0.61. Besides, the cell count in assay [2] (setting [12]) is 9240; in [2] (setting [13]), 9800. For the same molecule, in assay [3], the luciferase signal was 28 AU (inactive).
As for `C=N[C@@H](C(=O)N[C@@H]1C(=O)N2[C@@H]1SC(C)(C)[C@@H]2C(=O)O)c1ccccc1`, the survival in assay [4] was 22.6 (inactive). Moreover, in [1], the parasite load remaining is 47.6% (inactive) and 102% (inactive). Besides, the viability in [1] is 47.2% and 93.5%. Moreover, the fold change was 0.849 (inactive) in assay [2] (setting [10]) and 1.16 in [2] (setting [11]). Also, the cell count in assay [2] (setting [12]) was 8000; in assay [2] (setting [13]), 9420. Also, the luciferase signal in assay [3] was 80 AU (inactive).
As for `O=C1NC(=O)C(=Cc2cccc(C(F)(F)F)c2)S1`, the liver cell % of control in assay [5] is 81.5% and 80.8% and 97.3%. The parasite % of control in [5] is 0.631% (inactive) and 2.17% (inactive) and 7.31% (inactive). Moreover, the figures for the fold change in [2] (setting [10]) and in assay [2] (setting [11]) were 0.809 (inactive) and 0.469, respectively. In addition, the cell count in assay [2] (setting [12]) was 7740; in assay [2] (setting [13]), 9570. The z-score was -0.352 (inactive) in assay [6] (setting [14]) and 0.482 in [6] (setting [15]).
Turning to `C[C@H](Cn1cnc2c(N)ncnc21)OCP(=O)(O)O`, the fold change is 0.942 (inactive) in [2] (setting [10]) and 0.901 in assay [2] (setting [11]). Besides, the cell count worked out at 9100 in assay [2] (setting [12]) and 9660 in [2] (setting [13]). The remaining NAD in assay [7] is 10 nM (inactive).
On to `CCc1c(C(=O)NCCc2ccc(N3CCCCC3)cc2)[nH]c2ccc(Cl)cc12`, for which the inhibition in assay [8] is 0% (inactive). Also, the fluorescence ratio (interference) in [9] was 1 (inactive). Moreover, the fold change in assay [2] (setting [10]) is 0.939 (inactive); in assay [2] (setting [11]) it was 0.558. Also, the results for the cell count in assay [2] (setting [12]) and in [2] (setting [13]) were 7490 and 7980, respectively. The z-score in [6] (setting [14]) is 0.376 (inactive); in assay [6] (setting [15]), -0.206.
For the molecule `CN(C)CCC(CSc1ccccc1)Nc1ccc(S(=O)(=O)NC(=O)c2ccc(N3CCN(Cc4ccccc4-c4ccc(Cl)cc4)CC3)cc2)cc1[N+](=O)[O-]` (stereo not given), the liver cell % of control in [5] was 65.5% and 90.4% and 88.4%. Further, the parasite % of control in [5] is 27.6% (inactive) and 29.4% (inactive) and 37% (inactive). In addition, the fold change in assay [2] (setting [10]) was 0.995 (inactive); in assay [2] (setting [11]), 0.778. Besides, the values for the cell count in assay [2] (setting [12]) and in assay [2] (setting [13]) were 5830 and 5860, respectively. For the same molecule, the z-score in assay [6] (setting [14]) was -0.297 (inactive); in assay [6] (setting [15]) it was -2.14.
For `CCN(CC)CCNC(=O)c1c(C)[nH]c(C=C2C(=O)Nc3ccc(F)cc32)c1C`, in assay [5], the liver cell % of control is 117% and 132% and 81.2%. In addition, the parasite % of control in [5] is 0.0958% (inactive) and 0.227% (active) and 376% (inactive). For the same molecule, the figures for the fold change in assay [2] (setting [10]) and in assay [2] (setting [11]) were 0.743 (inactive) and 1.2, respectively. The cell count in assay [2] (setting [12]) is 2230; in assay [2] (setting [13]), 3000. In addition, the z-score in assay [6] (setting [14]) is -0.621 (inactive); in assay [6] (setting [15]) it was -1.61.
Turning to `O=C1NC(=O)C(=Cc2ccc(-c3ccc(F)cc3O)o2)S1`, in [5], the liver cell % of control was 115% and 104% and 93.4%. In addition, the parasite % of control in [5] was 1.06% (inactive) and 3.29% (inactive) and 2.91% (inactive). The values for the fold change in [2] (setting [10]) and in assay [2] (setting [11]) were 0.91 (inactive) and 0.626, respectively. For the same molecule, the figures for the cell count in assay [2] (setting [12]) and in assay [2] (setting [13]) were 8670 and 9530, respectively. The z-score in assay [6] (setting [14]) was -0.351 (inactive); in assay [6] (setting [15]) it was -0.0319.

By viability is commonly meant the share of living cells, or the viability signal relative to a control. The inhibition is the percentage by which the read-out fell short of the control.

Values taken from PubChem BioAssay.
